In PubChem BioAssay (EPA / NIEHS):
Inconclusive results are not listed. The source made the active and inactive calls. Rule for the calls: active = hit-call score of the fitted dose curve at least 0.9, where 1 is the maximum; inconclusive = response in the unintended direction; inactive = score below 0.9.

Tests used:
[1] = biological target: sheep Cyclooxygenase-1 (Cox1), PTGS1 (gene 443551) (UniProt P05979); experiment: NVS_ENZ_oCOX1: NovaScreen (NVS) Enzymatic Assay for sheep Cyclooxygenase-1 (Cox1) (AID 2283239);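 note: actives reduce cyclooxygenase activity so potencies are for inhibitors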
sheep Cyclooxygenase-1 (Cox1), PTGS1 (gene 443551), sequence (P05979 whole entry, looked up): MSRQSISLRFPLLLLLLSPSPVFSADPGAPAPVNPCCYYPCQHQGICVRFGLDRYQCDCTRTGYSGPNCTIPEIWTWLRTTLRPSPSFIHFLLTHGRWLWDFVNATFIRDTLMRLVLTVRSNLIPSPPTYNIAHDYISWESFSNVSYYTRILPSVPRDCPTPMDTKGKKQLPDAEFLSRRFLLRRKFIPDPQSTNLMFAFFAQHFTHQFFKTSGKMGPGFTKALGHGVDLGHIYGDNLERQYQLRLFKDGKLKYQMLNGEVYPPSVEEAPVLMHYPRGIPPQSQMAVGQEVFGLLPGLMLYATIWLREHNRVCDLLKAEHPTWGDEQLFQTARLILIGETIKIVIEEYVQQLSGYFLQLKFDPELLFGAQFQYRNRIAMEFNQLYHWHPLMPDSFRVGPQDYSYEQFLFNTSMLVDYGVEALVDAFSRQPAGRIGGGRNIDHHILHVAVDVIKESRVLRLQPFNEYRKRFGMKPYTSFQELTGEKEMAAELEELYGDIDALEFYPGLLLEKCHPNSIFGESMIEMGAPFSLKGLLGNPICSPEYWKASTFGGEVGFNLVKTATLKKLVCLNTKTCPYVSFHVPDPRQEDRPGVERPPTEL
Method in brief: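 Ovine seminal vesicle extract; absorbance (colorimetric) enzyme read-out at 0.66 h post-dose. Primary: single conc 25 uM, duplicate. Follow-up: concentration series on actives. Activity = signal loss vs DMSO baseline.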

[2] = biological target: guinea pig Leukotriene D4 Receptor (LTD4), CYSLTR1 (gene 100135514) (UniProt Q2NNR5); experiment: NVS_GPCR_gLTD4: NovaScreen (NVS) G Protein-Coupled Receptor Assay for guinea pig Leukotriene D4 Receptor (LTD4) (AID 2283248)
guinea pig Leukotriene D4 Receptor (LTD4), CYSLTR1 (gene 100135514), sequence (Q2NNR5 whole entry, looked up): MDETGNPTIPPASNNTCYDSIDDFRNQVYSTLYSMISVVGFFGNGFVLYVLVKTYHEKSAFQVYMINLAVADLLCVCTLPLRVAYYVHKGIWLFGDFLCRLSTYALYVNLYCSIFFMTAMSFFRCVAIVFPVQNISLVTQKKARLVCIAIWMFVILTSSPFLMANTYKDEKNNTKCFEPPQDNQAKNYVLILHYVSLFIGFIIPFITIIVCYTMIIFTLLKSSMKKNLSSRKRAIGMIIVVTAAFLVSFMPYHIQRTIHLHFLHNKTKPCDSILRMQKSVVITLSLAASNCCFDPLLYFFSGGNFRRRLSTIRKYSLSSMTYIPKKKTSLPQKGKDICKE
Method in brief: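 Radioligand displacement on guinea pig lung membranes, 1 h incubation, filtration and scintillation counting; DMSO as negative control. Duplicate 25 uM primary screen, then singleton concentration-response up to 50 uM.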

[3] = biological target: human Serotonin, 5-Hydroxytryptamine Receptor 2A (5HT2A), HTR2A (gene 3356) (UniProt P28223); experiment: NVS_GPCR_h5HT2A: NovaScreen (NVS) G Protein-Coupled Receptor Assay for human Serotonin, 5-Hydroxytryptamine Receptor 2A (5HT2A) (AID 2283249)
human Serotonin, 5-Hydroxytryptamine Receptor 2A (5HT2A), HTR2A (gene 3356), sequence (P28223 whole entry, looked up): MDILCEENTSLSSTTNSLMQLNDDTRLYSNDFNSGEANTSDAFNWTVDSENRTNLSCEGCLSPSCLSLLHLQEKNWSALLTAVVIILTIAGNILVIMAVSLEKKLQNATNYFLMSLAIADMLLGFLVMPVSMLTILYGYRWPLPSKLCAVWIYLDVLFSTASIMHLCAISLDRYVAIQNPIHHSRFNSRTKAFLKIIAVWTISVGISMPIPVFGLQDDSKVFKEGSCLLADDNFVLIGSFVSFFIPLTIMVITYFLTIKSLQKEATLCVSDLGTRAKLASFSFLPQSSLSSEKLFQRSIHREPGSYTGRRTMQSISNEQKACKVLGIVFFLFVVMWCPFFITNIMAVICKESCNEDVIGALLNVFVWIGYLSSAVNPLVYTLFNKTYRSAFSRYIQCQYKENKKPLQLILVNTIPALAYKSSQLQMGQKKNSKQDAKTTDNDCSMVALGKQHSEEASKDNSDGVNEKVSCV
Method in brief: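 Human cortex membranes, cell-free radioligand binding; filter-based scintillation read 1.5 h after dosing. Duplicate screen at 25 uM first; displacement of specific binding (loss of signal) versus DMSO.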

[4] = biological target: human Serotonin, 5-Hydroxytryptamine Receptor 5A (5HT5A), HTR5A (gene 3361) (UniProt P47898); experiment: NVS_GPCR_h5HT5A: NovaScreen (NVS) G Protein-Coupled Receptor Assay for human Serotonin, 5-Hydroxytryptamine Receptor 5A (5HT5A) (AID 2283251)
human Serotonin, 5-Hydroxytryptamine Receptor 5A (5HT5A), HTR5A (gene 3361), sequence (P47898 whole entry, looked up): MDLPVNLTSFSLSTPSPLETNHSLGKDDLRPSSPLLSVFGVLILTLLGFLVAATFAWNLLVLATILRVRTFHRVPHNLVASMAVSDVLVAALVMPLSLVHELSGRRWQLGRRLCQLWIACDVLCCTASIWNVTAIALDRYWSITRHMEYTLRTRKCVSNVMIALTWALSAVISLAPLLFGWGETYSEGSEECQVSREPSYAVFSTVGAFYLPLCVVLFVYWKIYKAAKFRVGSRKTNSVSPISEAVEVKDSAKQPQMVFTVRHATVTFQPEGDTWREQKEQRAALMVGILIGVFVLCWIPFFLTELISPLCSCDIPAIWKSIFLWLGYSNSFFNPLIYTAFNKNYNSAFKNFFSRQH
Method in brief: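 Cell-free radioligand displacement binding on HEK293-derived membrane protein, 1 h incubation, filter-based scintillation counting. Primary screen in duplicate at 25 uM, actives followed in concentration series; loss of signal fitted versus DMSO.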

[5] = biological target: human Serotonin, 5-Hydroxytryptamine Receptor 6 (5HT6), HTR6 (gene 3362) (UniProt P50406); experiment: NVS_GPCR_h5HT6: NovaScreen (NVS) G Protein-Coupled Receptor Assay for human Serotonin, 5-Hydroxytryptamine Receptor 6 (5HT6) (AID 2283253)
human Serotonin, 5-Hydroxytryptamine Receptor 6 (5HT6), HTR6 (gene 3362), sequence (P50406 whole entry, looked up): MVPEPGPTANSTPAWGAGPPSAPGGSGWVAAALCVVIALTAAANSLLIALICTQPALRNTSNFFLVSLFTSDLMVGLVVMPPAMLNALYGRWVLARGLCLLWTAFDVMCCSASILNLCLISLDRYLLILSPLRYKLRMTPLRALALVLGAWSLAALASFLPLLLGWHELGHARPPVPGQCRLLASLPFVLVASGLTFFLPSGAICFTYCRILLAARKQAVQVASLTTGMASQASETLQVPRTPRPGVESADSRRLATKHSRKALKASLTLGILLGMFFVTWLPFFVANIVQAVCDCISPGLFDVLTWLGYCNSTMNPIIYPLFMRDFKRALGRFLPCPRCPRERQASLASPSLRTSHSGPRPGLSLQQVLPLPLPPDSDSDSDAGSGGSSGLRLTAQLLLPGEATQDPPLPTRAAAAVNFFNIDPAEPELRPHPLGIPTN
Method in brief: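 Radioligand binding to 5HT6 in HEK293-derived membranes, cell-free, 1 h after dosing; bound ligand measured by filter-based scintillation counting. Primary screen in duplicate at 25 uM; actives retested in concentration series.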

[6] = biological target: human Serotonin, 5-Hydroxytryptamine Receptor 7 (5HT7), HTR7 (gene 3363) (UniProt P34969); experiment: NVS_GPCR_h5HT7: NovaScreen (NVS) G Protein-Coupled Receptor Assay for human Serotonin, 5-Hydroxytryptamine Receptor 7 (5HT7) (AID 2283255);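 note: hits reduce specific radioligand binding relative to DMSO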
human Serotonin, 5-Hydroxytryptamine Receptor 7 (5HT7), HTR7 (gene 3363), sequence (P34969 whole entry, looked up): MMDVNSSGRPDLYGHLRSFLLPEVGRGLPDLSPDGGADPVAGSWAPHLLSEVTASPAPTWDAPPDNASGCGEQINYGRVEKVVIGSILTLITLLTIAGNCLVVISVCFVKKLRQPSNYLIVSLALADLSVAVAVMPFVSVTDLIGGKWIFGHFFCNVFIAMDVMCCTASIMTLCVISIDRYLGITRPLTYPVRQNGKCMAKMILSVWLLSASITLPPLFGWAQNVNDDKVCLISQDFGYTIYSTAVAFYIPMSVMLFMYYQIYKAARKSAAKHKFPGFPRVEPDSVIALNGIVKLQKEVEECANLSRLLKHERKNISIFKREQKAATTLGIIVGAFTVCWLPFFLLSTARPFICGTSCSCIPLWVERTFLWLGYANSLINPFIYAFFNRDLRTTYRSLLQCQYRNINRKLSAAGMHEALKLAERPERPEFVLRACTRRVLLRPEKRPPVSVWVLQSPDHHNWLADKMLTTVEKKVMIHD
Method in brief: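 Radioligand displacement on membranes from CHO cells expressing human 5HT7, 1 h incubation, filter-based scintillation counting. Primary screen used a single 25 uM concentration in duplicate; actives were followed up in concentration series.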

[7] = biological target: human Adrenergic, Alpha 2c Receptor (Adra2C), ADRA2C (gene 152) (UniProt P18825); experiment: NVS_GPCR_hAdra2C: NovaScreen (NVS) G Protein-Coupled Receptor Assay for human Adrenergic, Alpha 2c Receptor (Adra2C) (AID 2283259)
human Adrenergic, Alpha 2c Receptor (Adra2C), ADRA2C (gene 152), sequence (P18825 whole entry, looked up): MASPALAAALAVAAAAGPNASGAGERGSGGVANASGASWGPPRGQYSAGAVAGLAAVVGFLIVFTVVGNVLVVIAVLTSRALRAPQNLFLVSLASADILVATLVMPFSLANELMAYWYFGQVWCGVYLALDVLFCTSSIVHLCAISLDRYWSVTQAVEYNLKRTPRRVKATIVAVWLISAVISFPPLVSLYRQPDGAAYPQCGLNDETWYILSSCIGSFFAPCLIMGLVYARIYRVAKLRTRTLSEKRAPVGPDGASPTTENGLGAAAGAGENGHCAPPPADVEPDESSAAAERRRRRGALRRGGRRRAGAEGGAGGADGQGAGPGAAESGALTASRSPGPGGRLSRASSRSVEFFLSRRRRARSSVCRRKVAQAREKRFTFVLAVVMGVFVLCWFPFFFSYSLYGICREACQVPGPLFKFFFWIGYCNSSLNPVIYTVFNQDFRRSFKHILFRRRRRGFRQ
Method in brief: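 Radioligand binding on Sf9-expressed receptor membranes, 1 h after chemical dosing, filter-based scintillation read-out. Loss of binding fitted positively versus DMSO; primary duplicate screen at 25 uM, actives retested in concentration series.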

[8] = biological target: Beta-2 adrenergic receptor (Homo sapiens) (UniProt P07550); experiment: NVS_GPCR_hAdrb2: NovaScreen (NVS) G Protein-Coupled Receptor Assay for human Adrenergic, Beta 2 Receptor (Adrb2) (AID 2283261)
Beta-2 adrenergic receptor (Homo sapiens), sequence (P07550 whole entry, looked up): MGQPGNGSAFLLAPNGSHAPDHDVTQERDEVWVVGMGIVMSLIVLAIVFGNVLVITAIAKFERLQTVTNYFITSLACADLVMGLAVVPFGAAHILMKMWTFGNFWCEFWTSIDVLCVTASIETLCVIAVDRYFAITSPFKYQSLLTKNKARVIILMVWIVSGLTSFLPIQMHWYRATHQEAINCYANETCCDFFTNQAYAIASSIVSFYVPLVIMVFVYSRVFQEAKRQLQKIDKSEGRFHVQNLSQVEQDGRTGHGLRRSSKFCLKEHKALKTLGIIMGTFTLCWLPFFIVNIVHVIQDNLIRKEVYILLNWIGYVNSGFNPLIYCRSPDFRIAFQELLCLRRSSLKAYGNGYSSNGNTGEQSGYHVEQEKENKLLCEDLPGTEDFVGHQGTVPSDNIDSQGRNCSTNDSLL
Method in brief: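 Filter-based radioligand binding using receptor prepared from CHO cells, 1 h incubation, scintillation counting. Primary screen in duplicate at 25 uM, actives retested in concentration series; loss of binding relative to DMSO.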

[9] = biological target: human Adenosine A2a Receptor (AdoRA2a), ADORA2A (gene 135) (UniProt P29274); experiment: NVS_GPCR_hAdoRA2a: NovaScreen (NVS) G Protein-Coupled Receptor Assay for human Adenosine A2a Receptor (AdoRA2a) (AID 2283256)
human Adenosine A2a Receptor (AdoRA2a), ADORA2A (gene 135), sequence (P29274 whole entry, looked up): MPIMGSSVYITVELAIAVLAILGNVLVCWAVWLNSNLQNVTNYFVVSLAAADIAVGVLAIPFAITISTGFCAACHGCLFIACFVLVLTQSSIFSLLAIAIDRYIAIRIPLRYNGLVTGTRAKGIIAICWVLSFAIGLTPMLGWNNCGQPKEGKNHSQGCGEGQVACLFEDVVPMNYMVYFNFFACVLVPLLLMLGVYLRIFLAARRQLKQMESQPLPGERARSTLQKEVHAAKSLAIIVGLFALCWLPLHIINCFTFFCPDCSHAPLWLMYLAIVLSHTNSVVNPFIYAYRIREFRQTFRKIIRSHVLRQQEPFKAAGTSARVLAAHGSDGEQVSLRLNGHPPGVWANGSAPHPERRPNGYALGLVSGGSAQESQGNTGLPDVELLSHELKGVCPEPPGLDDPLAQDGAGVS
Method in brief: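 Cell-free radioligand binding on membranes from HEK293 expressing the receptor; competitive displacement read 1.5 h after dosing by filter-based scintillation counting. Primary screen in duplicate at 25 uM; actives followed in concentration series, with DMSO as baseline.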

[10] = biological target: rat Constitutive Nitric Oxide Synthase (CNOS), Nos1 (gene 24598) (UniProt P29476); experiment: NVS_ENZ_rCNOS: NovaScreen (NVS) Enzymatic Assay for rat Constitutive Nitric Oxide Synthase (CNOS) (AID 2283236)
Method in brief: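 Enzyme activity in rat brain membrane preparation, read 1 h after dosing by filter-based radiometric scintillation counting. Primary screen in duplicate at 25 uM; actives (e.g., ≥30% inhibition) then run in concentration-response up to 50 uM.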

[11] = biological target: bovine Dopamine Receptor (DR), Non-selective Binding, DRD1 (gene 281125) (UniProt Q95136); experiment: NVS_GPCR_bDR_NonSelective: NovaScreen (NVS) G Protein-Coupled Receptor Assay for bovine Dopamine Receptor (DR), Non-selective Binding (AID 2283241)
Method in brief: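 Bovine striatal membranes; radioligand displacement read by filtration and scintillation counting 1 h after dosing, loss of signal vs DMSO. Screened in duplicate at 25 uM, then concentration-response for hits.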

[12] = system: bovine Histamine 1 Receptor (H1), gene 281231; experiment: NVS_GPCR_bH1: NovaScreen (NVS) G Protein-Coupled Receptor Assay for bovine Histamine 1 Receptor (H1) (AID 2283246)
Method in brief: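 Radioligand displacement on bovine cerebellar membranes, 1 h after dosing, filter-based scintillation read-out; loss of signal vs DMSO. Duplicate single-concentration screen at 25 uM, then concentration-response up to 50 uM for hits.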

[13] = system: guinea pig Muscarinic, Peripheral (Mperiperal) Receptor, Non-selective Binding, gene 100379235; experiment: NVS_GPCR_gMPeripheral_NonSelective: NovaScreen (NVS) G Protein-Coupled Receptor Assay for guinea pig Muscarinic, Peripheral (Mperiperal) Receptor, Non-selective Binding (AID 2283250)
Method in brief: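 Guinea pig bladder membranes, radioligand binding read 1 h after dosing by filter scintillation counting; loss of signal vs DMSO. Primary duplicate screen at 25 uM, then concentration-response up to 50 uM.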

[14] = biological target: human Adrenergic, Alpha 2A Receptor (Adra2A), ADRA2A (gene 150) (UniProt P08913); experiment: NVS_GPCR_hAdra2A: NovaScreen (NVS) G Protein-Coupled Receptor Assay for human Adrenergic, Alpha 2A Receptor (Adra2A) (AID 2283257)
Method in brief: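 Radioligand filter-binding was run on HT29-derived membranes, cell-free, read by scintillation counting 1 h after dosing. Primary screening was in duplicate at 25 uM, with concentration series in follow-up. Loss of signal versus DMSO indicates displacement.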

[15] = biological target: human Adrenergic, Beta 1 Receptor (Adrb1), ADRB1 (gene 153) (UniProt P08588); experiment: NVS_GPCR_hAdrb1: NovaScreen (NVS) G Protein-Coupled Receptor Assay for human Adrenergic, Beta 1 Receptor (Adrb1) (AID 2283258)
human Adrenergic, Beta 1 Receptor (Adrb1), ADRB1 (gene 153), sequence (P08588 whole entry, looked up): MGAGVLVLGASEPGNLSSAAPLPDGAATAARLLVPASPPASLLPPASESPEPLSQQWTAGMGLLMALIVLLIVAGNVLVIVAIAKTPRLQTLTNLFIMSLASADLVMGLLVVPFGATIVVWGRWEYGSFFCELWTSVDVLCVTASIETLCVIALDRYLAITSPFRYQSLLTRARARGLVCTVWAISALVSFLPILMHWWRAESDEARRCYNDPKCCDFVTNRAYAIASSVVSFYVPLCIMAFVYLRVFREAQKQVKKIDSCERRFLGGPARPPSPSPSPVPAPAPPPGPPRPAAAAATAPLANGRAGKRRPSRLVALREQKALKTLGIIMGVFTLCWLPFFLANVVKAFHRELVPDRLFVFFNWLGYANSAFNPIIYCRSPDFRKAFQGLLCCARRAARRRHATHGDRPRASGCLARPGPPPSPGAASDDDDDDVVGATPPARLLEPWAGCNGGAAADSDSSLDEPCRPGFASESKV
Method in brief: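 Cell-free radioligand displacement on receptor from human neuroepithelioma cells; 2 h after dosing, filter-based scintillation counting. Primary screen in duplicate at 25 uM, actives retested in concentration series; loss of signal vs DMSO baseline.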

[16] = system: bovine Angiotensin II Receptor Type 2 (AT2), gene 407157; experiment: NVS_GPCR_bAT2: NovaScreen (NVS) G Protein-Coupled Receptor Assay for bovine Angiotensin II Receptor Type 2 (AT2) (AID 2283240)
Method in brief: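 Radioligand displacement on bovine cerebellar membranes, 1 hour incubation, filter-based scintillation counting; loss of signal vs DMSO. Duplicate single-point screen at 25 uM, then concentration-response to 50 uM maximum.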

[17] = biological target: Adenosine receptor A1 (Bos taurus) (UniProt P28190); experiment: NVS_GPCR_bAdoR_NonSelective: NovaScreen (NVS) G Protein-Coupled Receptor Assay for bovine Adenosine Receptor (AdoR), Non-selective Binding (AID 2283244)
Adenosine receptor A1 (Bos taurus), sequence (P28190 whole entry, looked up): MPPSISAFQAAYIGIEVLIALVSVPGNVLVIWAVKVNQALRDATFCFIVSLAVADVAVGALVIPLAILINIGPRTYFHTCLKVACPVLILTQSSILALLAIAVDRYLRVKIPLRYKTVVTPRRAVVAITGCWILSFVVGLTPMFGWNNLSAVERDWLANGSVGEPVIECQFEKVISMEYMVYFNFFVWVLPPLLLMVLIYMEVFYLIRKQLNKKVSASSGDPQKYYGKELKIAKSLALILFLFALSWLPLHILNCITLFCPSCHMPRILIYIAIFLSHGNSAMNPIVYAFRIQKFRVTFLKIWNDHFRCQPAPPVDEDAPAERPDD
Method in brief: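 Bovine striatal membranes, radioligand displacement binding, 1 h after dosing, filter-based scintillation counting. Screened in duplicate at 25 uM, then concentration-response up to 50 uM; loss of specific binding relative to DMSO.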

C[C@](N)(Cc1ccc(O)c(O)c1)C(=O)O
AC50 [1]: 2.33 µM (active)

CCc1cc(SCc2sc(-c3ccc(C(F)(F)F)cc3)nc2CN2CCN(c3ccc(OC)cc3)CC2)ccc1OCC(=O)O
outcome [1]: inactive
outcome [2]: inactive
outcome [3]: inactive
AC50 [4]: 2.36 µM (active)
AC50 [5]: 37.3 µM (active)
AC50 [6]: 4.32 µM (active)
AC50 [7]: 2.63 µM (active)
outcome [8]: inactive

Oc1ccc2c(c1)-c1ccccc1C2
outcome [1]: inactive
outcome [6]: inactive
AC50 [9]: 25 µM (active)

CC[C@H](C)C(=O)O[C@H]1C[C@@H](C)C=C2C=C[C@H](C)[C@H](CC[C@@H]3C[C@@H](O)CC(=O)O3)[C@H]21
AC50 [1]: 34.3 µM (active)

COc1cccc(-c2ccc(/C=C\CN3CCCCCC3)cc2Cl)c1
AC50 [10]: 29.9 µM (active)
AC50 [11]: 36.4 µM (active)
AC50 [12]: 8.81 µM (active)
AC50 [3]: 15.8 µM (active)
AC50 [13]: 11.1 µM (active)
AC50 [4]: 22.6 µM (active)
AC50 [6]: 17.5 µM (active)
AC50 [14]: 8.54 µM (active)
AC50 [15]: 22.6 µM (active)
AC50 [7]: 0.401 µM (active)
AC50 [8]: 26.4 µM (active)

CCCCCCc1ccc(O)cc1O
AC50 [1]: 5.25 µM (active)
outcome [4]: inactive
AC50 [6]: 25 µM (active)
AC50 [15]: 25 µM (active)
AC50 [7]: 6.31 µM (active)

Nc1nc2ncc(CNc3ccc(C(=O)N[C@@H](CCC(=O)O)C(=O)O)cc3)nc2c(=O)[nH]1
AC50 [1]: 11 µM (active)

CNS(=O)(=O)c1cc(C(=O)N2CCC(CCN3C4CCC3CC(n3c(C)nc5ccccc53)C4)(c3cccc(F)c3)CC2)c(Cl)cc1F (stereo not given)
outcome [16]: inactive

Cn1c(=O)c2c(ncn2C)n(C)c1=O
AC50 [17]: 25 µM (active)

CCOc1cccc(-n2cc(C(=O)N3CCN(c4cc(C(=O)O)c5ccccc5c4)CC3)nc2-c2ccc(C)cc2)c1
outcome [17]: inactive
AC50 [2]: 19.8 µM (active)

CCCN(C1CCN(C(=O)C2CCNCC2)CC1)[C@@H]1CCc2ccc(OC)cc2C1
AC50 [12]: 11.6 µM (active)

Cc1[nH]cnc1C[C@H]1CCc2c(C)c3ccccc3n2C1=O
AC50 [5]: 0.399 µM (active)
AC50 [9]: 22.2 µM (active)
AC50 [15]: 1.04 µM (active)

O=P(OC(CCl)CCl)(OC(CCl)CCl)OC(CCl)CCl
outcome [5]: inactive

CCOC(=O)COc1ccc2c(c1)CC(NCC(O)c1cccc(Cl)c1)CC2 (stereo not given)
AC50 [15]: 3.33 µM (active)
